# Measured values from ChEMBL document CHEMBL3988442, “University of Dundee, Small-Polar-MMV Screening Library” (2021).
# In all, about 53,000 compounds went through this assay and about 900 (1.7%) showed an effect of 50% or more. For the sample, strong results were picked, then their nearest neighbours and some compounds at random.
# Tested on: Mycobacterium tuberculosis
# Test: Cornell - Phenotypic assay to identify agents that inhibit growth of Mycobacterium tuberculosis
# Format: functional
# Parameters: scale not given: direction of the effect not stated beside the values
# Settings: 10 mM as filed; unlikely as a test dose
row,Structure (SMILES),Percent Effect [%]
1,Cc1ccc(-n2cnnn2)cc1NCC(=O)Nc1ccccc1Cl,6.921
2,Fc1cc(Cl)cnc1N1CCCC(c2nccn2Cc2ccccn2)C1 (stereo not drawn),15.7
3,COc1cccc(CCC2CCCN(C(=O)c3ccc(OC)o3)C2)c1 (stereo not drawn),67.76
4,COc1cccc(N2CCN(Cc3ccc4ccn(C)c4c3)CC2=O)c1,57.23
5,Fc1cccc(Cl)c1CNCCOc1ccccn1,41.65
6,Cc1nc(C)n(CC2CCCN(c3ncnc4ccsc34)C2)n1 (stereo not drawn),51.96
7,CC(c1nc(C2CC2)no1)N1CCN(Cc2ccccc2)CC1 (stereo not drawn),2.279
8,CCN(CC1CCCO1)C(=O)Nc1ccc(F)cc1OC (stereo not drawn),2.654
9,CNc1ncc2c(n1)CN(CCc1ccc(Cl)cc1)C2=O,6.698
10,CS(=O)(=O)NCC1CCCN(C(=O)Nc2ccccc2N2CCCC2)C1 (stereo not drawn),12.25
11,N#Cc1cccc(NC2CC(=O)N(CCCc3ccccc3)C2)n1 (stereo not drawn),2.519
12,CCOc1ccc(S(=O)(=O)NC(=O)c2c(C)noc2C(C)C)cc1,49.48
13,O=C(C[C@@H]1COC[C@H]2CN(Cc3ccccn3)C[C@@H]12)N1CCOCC1.O=C(O)C(F)(F)F.O=C(O)C(F)(F)F,6.339
14,Cc1ccc([C@]2(O)CC[C@H]3CN(Cc4ccccc4F)C[C@H]32)nc1.O=C(O)CC(O)(CC(=O)O)C(=O)O,8.735
15,Cc1[nH]ccc1C(=O)N1CCOCC12CCCC2,102.6
16,Fc1ccc(N2CCC3(CC2)CC(OCc2cccnc2)CO3)cc1.O=C(O)C(F)(F)F (stereo not drawn),62.76
17,Cc1cc(NC(=O)Cn2ccc(=O)c3ccccc32)[nH]n1,-8.025
18,CC(=O)N1CCCC(c2ccc(C(=O)NC3CCCC3)cn2)C1 (stereo not drawn),-27.02
19,COc1ccc(-c2cc(C3CCCNC3)ccn2)cc1.Cl (stereo not drawn),13.34
20,N#Cc1nc(COc2ccc3c(c2)OCO3)oc1NC1CCCCC1,58.43
21,CC(=O)N1CCC(c2ncc(C(=O)Nc3ccc(F)cc3)c(C)n2)CC1,4.765
22,Cc1cc(-c2nccs2)nc(C2CCN(Cc3cccs3)CC2)n1,25.07
23,COc1cccc(Cl)c1C(C(=O)O)N1CCC(Cn2cccn2)CC1 (stereo not drawn),-18.71
24,CC(O)CNC(=O)c1nc(Cc2c(Cl)cccc2Cl)no1 (stereo not drawn),19.28
25,CNC(=O)c1cc(C)nc(C2(C)CCCN2c2cc(C)ncn2)n1 (stereo not drawn),-3.041
26,CCCc1nc(N2CCC(C)CC2)c2c(n1)c(C)nn2CC,17.45
27,Cc1nnc2n1CCN(C(=O)c1cc(C)n(-c3ccccc3)c1C)C2,-35.93

row,Structure (SMILES),Percent Effect [%]
1,CC(Cn1cccn1)NCc1csc(-c2ccc3c(c2)OCO3)n1 (stereo not drawn),59.29
2,c1ccc2oc(CCCN3CCCC3Cn3cncn3)nc2c1 (stereo not drawn),23.86
3,CC(C)(C)c1cc(NC(=O)NCCc2nnc3n2CCC3)c(C#N)s1,18.93
4,Cn1nc2c(cc1=O)CN(CCc1nc3ccccc3c(=O)[nH]1)CC2,8.475
5,Cc1noc(C(C)N2CCc3[nH]c4ccc(Cl)cc4c3C2)n1 (stereo not drawn),63.72
6,CN(C)C(=O)[C@@H]1CCO[C@@H]2CCN(Cc3ccc4c(c3)OCO4)C[C@@H]21.O=C(O)C(F)(F)F,-46.82
7,COc1cccc(N2CCN(C(=O)COc3c(C)occc3=O)CC2)c1,16.48
8,CSc1nnc(N(CCC#N)CCC#N)s1,7.045
9,Cc1[nH]c2c(C)cccc2c1CC(=O)N(C)CCN(C)C.O=C(O)CC(O)(CC(=O)O)C(=O)O,27.37
10,O=C(c1cc(COc2ccc3c(c2)OCO3)[nH]n1)N1CCCC1,105.4
11,Cc1cc(-c2cnc(N3CCCC3)nc2C(C)C)on1,-0.9341
12,COCc1cc(CNCc2c(C)n(CC(C)C)c3ccccc23)n[nH]1,48.01
13,CC(=O)Nc1nc(SCc2ccc3c(c2)OCO3)ns1,6.348
14,CN(CC(=O)NCCc1ccccn1)C(=O)c1cccs1,-9.987
15,Cc1cc(C)n(CCCn2cncc2-c2ccc3c(c2)CC(C)N3C)n1.Cl (stereo not drawn),63.97
16,Cn1cc(Br)c(C(=O)NCCn2cc(Br)cn2)n1,8.473
17,Cn1cc(S(=O)(=O)N2CCC(OCCCc3ccccc3)C2)cn1 (stereo not drawn),25.94
18,Cc1ccc(S(=O)(=O)NCCNc2cc(-n3cccc3)ncn2)c(C)c1,53.05
19,NC(c1ccccc1)c1ccc(OC(F)F)cc1 (stereo not drawn),11.06
20,Cc1nnc(SCC(=O)c2cc3c(cc2Cl)NC(=O)C3)s1,21.14
21,Clc1cc(CN2CCCN3CCCC3C2)c2ncccc2c1 (stereo not drawn),58.38
22,Cc1nc(C)c(C(=O)N2CCCC2(C)C(=O)NC2CCCC2)s1 (stereo not drawn),-2.69
23,Cc1ccc(CN2CCC3(CC2)NC(=O)CC3c2ccccc2)s1.O=C(O)C(F)(F)F (stereo not drawn),1.118
24,CCc1cccc(NC(=O)CNc2ccccc2OCCC(=O)OC)c1,45.3
25,C[C@H](NC(=O)N1CCN(c2ccc(Cl)cc2)CC1)C(=O)N1CCSCC1,11.26
26,CCN(CC)S(=O)(=O)CC(=O)N1CCc2ccc(Cl)cc21,4.859
